IMPase cell inh: IMPase inhibition in cells. 120,000 tested, under 10 active. inhibition (IP1 accumulation), % at 46.1 µM. CHO-M1 cells, IP1 accumulation, HTRF TR-FRET ratio; active = well fitted curve in the direction sought with a large enough effect in the signal ratio, not every such curve was filed as active; inconclusive = small, poorly fitted or top-dose-only effect, or a change in a side signal; inactive = no such curve, though single readings can be large or run the other way; the % refers to the signal ratio;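 also: cells stimulated with carbachol in lithium chloride buffer; plate controls were DMSO basal wells for no effect and reference inhibitor wells for full effect; higher means more IMPase inhibition seen as more IP1 and lower FRET ratio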
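CHO-M1, 2000 cells/well, cultured 16–30 h; cpd up to 46 uM; carbachol (50 uM solution, stimulation buffer w/ 50 mM LiCl, pH 7.4), 30 min 37C; IP-One TR-FRET, 10 min RT; Ex 320/Em 665, 620; Hill-fit AC50.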
IMPase Li inh: membrane-permeable IMPase blocker, potentiated with lithium | AID 1457 | 0.35% of 210,000 active | CHO-M1 cells, IP1 TR-FRET (IP-One), carbachol + lithium | Potency, µM (top dose mostly 59.4 µM), inactives show at the top dose activity, negative = IMPase inhibition, most hits filed as inhibitors;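 also: IP1 builds up when IMPase is blocked and the TR-FRET signal falls; potency is read from the fitted curve at half-maximal effect; plate controls were basal vehicle for no effect and high inhibitor control for full effect; nearly all actives have a fitted effect of over 50% in size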
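Test compounds were applied to CHO-M1 cells previously cultured for 16–30 h at 2000 per well. A small lithium amount accompanied them; after 30 min at 37C, IP1 was quantified by TR-FRET.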
PNC assembly inh: inhibitors of perinucleolar compartment assembly | activity change (PNC), negative = inhibition, % at 10 µM | 3.1% of 140,000 active | PC3M PTB-GFP, PNC prevalence imaging, 16 h; active compounds read low;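 active = readout at or below -70, meaning at least 70% loss of cells showing the perinucleolar compartment, a nuclear body marking cancer cells; inconclusive = readout between -30 and a set limit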;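 also: plate controls were DMSO wells for no effect and camptothecin positive control wells for full effect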
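Compounds are pinned in duplicate onto adhered PC3M cells stably expressing GFP-tagged PTB and incubated 16 h at 37 C. Cells are then fixed, nuclei stained with Hoechst, and PNC-positive cells counted.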
12-hLO inh: blocks human 12-lipoxygenase activity; purified 12-hLO, xylenol orange hydroperoxide absorbance; AID 1452; Potency, µM (titrated, usually from 57.1 µM), without a hit: at the highest dose activity change, negative = inhibition, usual class: inhibitors; 0.12% of 150,000 active; also: potency is read from the fitted curve at half-maximal effect; nearly all actives have a fitted effect of over 55% in size
Target sequence (P18054 whole entry, looked up): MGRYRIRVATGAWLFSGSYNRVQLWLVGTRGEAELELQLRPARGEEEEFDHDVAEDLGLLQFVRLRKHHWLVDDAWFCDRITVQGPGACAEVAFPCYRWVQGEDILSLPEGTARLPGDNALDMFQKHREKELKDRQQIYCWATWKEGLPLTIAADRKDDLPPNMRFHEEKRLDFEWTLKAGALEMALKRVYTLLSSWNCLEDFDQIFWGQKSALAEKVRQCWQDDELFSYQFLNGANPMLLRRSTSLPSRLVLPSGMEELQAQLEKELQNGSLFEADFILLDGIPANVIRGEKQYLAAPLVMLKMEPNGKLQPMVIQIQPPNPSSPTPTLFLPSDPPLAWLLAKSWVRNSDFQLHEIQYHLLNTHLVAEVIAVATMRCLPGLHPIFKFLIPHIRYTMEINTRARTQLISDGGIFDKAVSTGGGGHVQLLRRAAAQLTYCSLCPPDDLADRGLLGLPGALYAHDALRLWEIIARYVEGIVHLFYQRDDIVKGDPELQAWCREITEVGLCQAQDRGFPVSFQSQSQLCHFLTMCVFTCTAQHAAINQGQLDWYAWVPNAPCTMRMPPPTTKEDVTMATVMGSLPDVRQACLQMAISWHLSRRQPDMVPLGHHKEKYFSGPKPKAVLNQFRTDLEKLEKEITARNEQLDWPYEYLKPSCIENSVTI
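150 nM 12hLO, 25 mM Hepes pH 7.0 + 0.01% Triton X-100; cpd preinc 15 min RT; 40 uM arachidonic acid, 30 min RT; Fe-XO 30 min; A573/A405 ratio as read-out.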
ALDH1A1 inh: ALDH1A1 (human) enzyme inhibition | Potency, µM (highest dose often 75.3 µM), for inactives: at the top dose activity, negative = inhibition, hits mostly inhibitors | P00352 | Purified ALDH1A1, NADH fluorescence, propionaldehyde substrate | AID 1030 | 7.3% of 220,000 active; active = well fitted inhibition curve with a large enough effect, not every such curve was filed as active; inconclusive = small, poorly fitted or top-dose-only effect, or another doubt; inactive = no such curve, though single readings can be large or run the other way;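 also: potency is read from the fitted curve at half-maximal effect; plate controls were no enzyme wells and a reference inhibitor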
HPGD inh: inhibitors of human 15-hydroxyprostaglandin dehydrogenase (HPGD) | 4.3% of 150,000 active | P15428 | Potency, µM, for inactives: top-dose activity change, negative = inhibition, actives largely listed as inhibitors | purified HPGD, NADH fluorescence kinetic, PGE2 substrate | AID 894; active = well fitted inhibition curve with a large enough effect, not every such curve was filed as active; inconclusive = small, poorly fitted or top-dose-only effect, or another doubt; inactive = no such curve, though single readings can be large or run the other way; also: potency is read from the fitted curve at half-maximal effect
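20 nM HPGD preincubated 15 min at room temperature with compound in 50 mM Tris-HCl pH 8, 0.01% Tween 20. Started with 1 mM NAD+ and 30 uM prostaglandin E2; NADH fluorescence (360/450 nm) read 5 times over 30-s intervals, last minus first.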
* = called active by the depositor; ? = inconclusive; / = not tested or not shown; ! = not confirmed by another sample; [ ] = another dose, or the depositor's remark. In the library only some 11% were active in any assay of this set; here they are far more common. Unless noted, calls follow the shape of the dose curve; as a rule, active = well fitted curve in the direction sought with a large enough effect; inconclusive = small, poorly fitted or top-dose-only effect, or another doubt; inactive = no such curve, though single readings can be large; an effect the other way counts as inactive or inconclusive. Unless noted, % is scaled to controls: 0 for no effect and ±100 for the full control effect.

SMILES | IMPase cell inh | IMPase Li inh | PNC assembly inh | 12-hLO inh | ALDH1A1 inh | HPGD inh
CCCc1nc2ccc(Br)cc2c(=O)n1-c1ccc([N+](=O)[O-])c(C(F)(F)F)c1 | 5 | / | -96* | 1% | -7% | /
O=Cc1c(C(=O)O)n(Cc2ccccc2Cl)c2ccccc12 | / | 0% | / | / | ? | /
CN(C(=O)Cc1ccc(Cl)c(Cl)c1)[C@H](CN1CCCC1)c1ccccc1 | 2 | -3% | / | -3% | -1% | -7%
CCN(CC)c1ccc(CC2C(=O)N(C)C(=O)N(C)C2=O)cc1 | -2 | 0% | ? | 0% | 4.5µM* | -13%
CCCCC/C=C\C/C=C\C/C=C\C/C=C\CCCC(=O)NCc1ccc(O)c(OC)c1 | / | -16% | / | -21%[0.00818 µM] | 25µM* | 32µM*
C[C@@](Br)(C(=O)O)[C@H](Br)C(=O)O | / | 4% | / | 3%[11.4 µM] | -2%[13.5 µM] | -3%
Cc1c(C(=O)c2cccc3ccccc23)c2cccc3c2n1[C@H](CN1CCOCC1)CO3 | 4 | -10% | / | -2% | 11µM*! | -23%
CN1C(=O)C(=Cc2ccc(SC3CCCCC3)o2)C(=O)N(C)C1=O | / | -6% | / | / | 14µM* | /
S=C1NCCN1 | / | -3% | -85* | 0% | 6% | -11%
CCOc1cc(CNCCc2c[nH]c3ccccc23)cc(Cl)c1OCC | / | 2% | -24 | -7% | -2% | -4%
c1ccc2c(c1)Nc1ccccc1S2 | / | 4% | -19 | 14µM* | 1% | -16%
O=S(=O)(O)/C(=C\c1ccccc1)c1ccccc1 (tested in a mixture with another compound) | / | 1% | / | 7%[11.4 µM] | -7%[13.5 µM] | -1%
COc1ccc(OCC(=O)N2CCN(C(C)C)CC2)cc1 | ? | -1% | -100* | -4% | ? | -10%
CCC[CH2][Sn]([Cl])([Cl])[Cl] | / | 6% | / | 3% | ? | -3%
CCOC(=O)c1sc(/N=C/c2c(O)n(-c3ccccc3)c(=O)[nH]c2=O)c(C#N)c1C | -7 | -5%[38.3 µM] | 16 | -1% | 11µM* | 25µM*
O=[N+]([O-])c1cccc2ccccc12 | / | 2% | / | -3% | ? | -5%
COc1cccc(CN2CCN(C(=O)COc3ccc4ccccc4c3)CC2)c1 | 5 | -19%[38.3 µM] | 12 | -3% | 25µM* | -7%
O=c1oc2ccccc2c(O)c1Cc1c(O)c2ccccc2oc1=O | -4[20.6 µM] | 1% | / | 0% | 6.3µM*! | -7%
CCNC(C)(C)[C@@H](SS)c1ccc(Br)cc1 | / | 14% | / | -3%[11.4 µM] | ? | 3.2µM*
CC[C@H](CO)NC(=O)[C@@H]1C=C2c3cccc4[nH]cc(c34)C[C@@H]2N(C)C1 | 0 | / | / | -4% | / | /
CCN1C(=O)C(=C2C=C(C)N(Cc3ccco3)C(C)=C2)C(=O)N(CC)C1=S | / | -20% | / | / | ? | /
C(=C/c1ccccc1)/CN1CCN(CCOC(c2ccccc2)c2ccccc2)CC1 | 18 | 36% | / | -12% | -11% | -9%
NC(=O)c1ncn([C@@H]2O[C@H](CO)[C@@H](O)[C@H]2O)n1 | 10 | -3% | -24 | 0% | 25µM*! | -4%
Cc1ccnc(-n2c(C)cc(C=C3C(=O)N(C)C(=S)N(C)C3=O)c2C)c1 | 5 | -3%[38.3 µM] | ? | -14% | ? | 32µM*
CCOC(=O)c1ccc(N2C(=O)CC(N3CC=C(c4ccc(F)cc4)CC3)C2=O)cc1 (configuration not stated) | 3 | 19%[38.3 µM] | -21 | -8% | 3.5µM* | 28µM*
SMILES | IMPase cell inh | IMPase Li inh | PNC assembly inh | 12-hLO inh | ALDH1A1 inh | HPGD inh
Cc1ccc(N2C(=O)NC(=O)/C(=C\c3ccsc3)C2=O)cc1C | -11 | 9% | ? | -2% | -7% | 32µM*
O=C(O)CN1CCN(CC(=O)O)CC(=O)[O][Hg][O]C(=O)C1 | / | 3% | / | 0.28µM* | 1.6µM* | 0.04µM*
O=[N+]([O-])c1cc(F)c(N2CCCCCC2)cc1N1CCNCC1 | / | 9% | / | / | 7.1µM* | /
COc1cc(/C=C2/C(=O)NC(=O)N(c3ccccc3)C2=O)ccc1O | / | 0% | 28 | 1% | ? | ?
CCCN1CCCC(c2cccc(O)c2)C1 (configuration not stated) | / | 9% | / | / | -2% | 3%
NC(=O)CN1C[C@@H](O)CC1=O | 2 | / | / | -1% | / | /
C=CCN1CC[C@]23c4c5ccc(O)c4O[C@@H]2/C(=N/N=C2\CC[C@@]4(O)C6Cc7ccc(O)c8c7[C@@]4(CCN6CC=C)[C@@H]2O8)CC[C@@]3(O)C1C5 | / | -3% | / | / | -8% | 8%
COc1ccc(N(CC(=O)Nc2cccc(SC)c2)S(C)(=O)=O)cc1Cl | 9 | 21%[38.3 µM] | ? | -25% | 14µM* | ?
COc1cc(/C=C(/C)[N+](=O)[O-])ccc1OCc1ccccc1Cl | / | 18% | ? | -1% | 2.8µM* | 10µM*
O=C(c1ccc(CS(=O)(=O)c2ccccc2)o1)N1CCC2(CC1)OCCO2 | 9 | 10%[38.3 µM] | 25 | 3% | 22µM* | -6%
O=c1[nH]c(=S)[nH]c(O)c1N=Nc1ccc(S(=O)(=O)N2CCc3ccccc32)cc1 | / | 1% | / | / | 6.3µM* | /
COc1ccccc1-n1c(O)c(C=NCc2ccc3c(c2)OCO3)c(=O)[nH]c1=O | 5 | 14%[38.3 µM] | -107* | -1% | -10% | -24%
O=Cc1ccc(Cl)cc1Cl | / | 7% | / | -3% | -14% | -7%
Cn1c(O)c(C(c2ccccn2)c2c(O)n(C)c(=S)n(C)c2=O)c(=O)n(C)c1=S | 4 | -4%[38.3 µM] | 49 | 1% | ? | -2%
CC(C)c1ccc(C(O)(C(=O)O)c2ccc(C(C)C)cc2)cc1 | / | -5% | / | 0%[11.4 µM] | 6%[13.5 µM] | -1%
O=C1NC(=O)N(c2ccc(F)cc2)C(=O)/C1=C/c1ccc(N2CCOCC2)cc1 | / | 0% | / | / | 4µM* | /
COC(=O)[C@@H]1C[C@H](OC(C)=O)C(=O)[C@H]2[C@@]1(C)CC[C@H]1C(=O)O[C@H](c3ccoc3)C[C@]21C | / | 9% | / | -1%[0.00818 µM] | 3% | -6%
O=c1ccc2cc(OC3OC(CO)C(O)C(O)C3O)c(O)cc2o1 (configuration not stated) | ? | 10µM* | / | -2% | ? | ?
CN[C@@H]1C[C@@]2(C)O[C@@H]([C@@H]1OC)n1c3ccccc3c3c4c(c5c6ccccc6n2c5c31)C(=O)NC4 | / | -14% | / | / | ? | /
CC(Cl)CCl (configuration not stated) | / | -5% | / | -1% | 4% | -1%
CC(/C=C(\C)Nc1ccccc1)=Nc1ccccc1 | / | -2% | / | / | 25µM* | /

Screening results as filed in PubChem.
